# Source: PubChem BioAssay (Tox21)
# Values joined by “and” are separate entries in the source; they are usually repeats but may differ in a detail not shown here. Equal values may be shown once. Results filed as inconclusive are left out. Active and inactive are the calls of the source. The call rests on the fitted dose curve; in most records, active means well fitted inhibition curve with a large enough effect in the repeat runs; inconclusive means weak or mixed curves; inactive means no such curve, though single readings can be large or run the other way.
# Target: Cytochrome P450 2C19 (Homo sapiens) (UniProt P33261)
# Sequence (P33261 whole entry, looked up): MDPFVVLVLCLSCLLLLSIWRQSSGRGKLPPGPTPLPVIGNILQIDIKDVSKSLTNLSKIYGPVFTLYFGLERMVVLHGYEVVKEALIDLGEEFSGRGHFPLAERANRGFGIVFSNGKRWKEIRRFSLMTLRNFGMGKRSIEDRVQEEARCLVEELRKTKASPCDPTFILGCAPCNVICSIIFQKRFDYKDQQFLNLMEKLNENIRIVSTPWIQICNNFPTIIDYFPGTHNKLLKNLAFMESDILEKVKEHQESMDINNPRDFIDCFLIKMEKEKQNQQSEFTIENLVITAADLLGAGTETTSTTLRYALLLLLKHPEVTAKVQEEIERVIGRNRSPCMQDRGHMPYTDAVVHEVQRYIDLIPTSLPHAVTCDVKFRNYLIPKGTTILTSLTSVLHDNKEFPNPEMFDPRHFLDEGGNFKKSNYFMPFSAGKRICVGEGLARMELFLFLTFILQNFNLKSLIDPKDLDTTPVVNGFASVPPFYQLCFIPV
# Assay: Cytochrome P450 Family 2 Subfamily C Member 19 (CYP2C19) small molecule antagonists: luciferase reporter qHTS assay (AID 1671197); further: nearly all actives have a fitted effect of over 65% in size
# Conditions: P450-Glo CYP2C19 enzyme, luciferin luminescence, 1 h; series mostly up to 115 µM; activity change, negative = inhibition: at the top concentration
# Summary of the method: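 Enzyme-substrate mix with proluciferin substrate (P450-Glo CYP2C19 system) preincubated with compounds 10 min at room temperature; NADPH regeneration solution added, 37C for 1 h; detection reagent stops reaction, luminescence read after 20 min. Ketoconazole positive control.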
# On the % scale 0 is the no-effect control and ±100 the full control effect; potency means the concentration at half of the fitted maximal effect.
Structure (SMILES),Potency,"activity change, negative = inhibition"
C#C[C@]1(O)CC[C@H]2[C@@H]3[C@H](C)CC4=C(CCC(=O)C4)[C@H]3CC[C@@]21C,3.89 µM (active),–
C=C(C)c1cccc(C(=C)C)c1,–,3.2% (inactive)
CCCCCCCCCCCCCC[N+](C)(C)Cc1ccccc1,64.3 µM (active) and 20 mM (active),–
Cc1c2ccccc2c(C)c2c1ccc1ccccc12,4.98 µM (active) and 3.99 µM (active),–
C#C[C@]1(OC(C)=O)CC[C@H]2[C@@H]3CCC4=C[C@@H](OC(C)=O)CC[C@@H]4[C@H]3CC[C@@]21C,21.9 µM (active),–
COC(=O)c1ccccc1C,–,-0.588% (inactive)
CCc1cccc(CC)c1NC(=O)CN(CC(=O)O)CC(=O)O,–,2.58% [at 52.9 µM] (inactive)
Cc1cc(-c2ccc(N=Nc3cc(S(=O)(=O)O)c4ccccc4c3N)c(C)c2)ccc1N=Nc1cc(S(=O)(=O)O)c2ccccc2c1N,–,0.152% (inactive)
Cc1cccc(C(=O)O)c1O,–,23.1% [at 52.9 µM] (inactive)
COc1cc(S(=O)(=O)O)c(C)cc1N=Nc1c(O)ccc2cc(S(=O)(=O)O)ccc12,79.6 µM (active),–
OC/C=C/CO,–,-17.3% (inactive)
c1ccc(SSc2ccccc2)cc1,22.6 µM (active),–
c1cnccn1,–,7.58% (inactive)
O=C(O)CCN(C1(C(=O)NO)CCCC1)S(=O)(=O)c1ccc(Oc2ccc(F)cc2)cc1,–,-0.591% (inactive)
O=C1CCCCCCCCCCCCCCCO1,–,7.32% (inactive)
C[C@H]1NCc2cc(-c3ccc4c(=O)c(C(=O)O)cn(C5CC5)c4c3OC(F)F)ccc21,–,-6.59% [at 23.6 µM] (inactive)
COC(=O)C1=C(C)NC(C)=C(C(=O)OCCN2CCN(C(c3ccccc3)c3ccccc3)CC2)C1c1cccc([N+](=O)[O-])c1 (stereo unspecified),2.45 µM (active),–
COc1cc2nc(N3CCN(C(=O)c4ccco4)CC3)nc(N)c2cc1OC,–,16.3% [at 23.6 µM] (inactive)
Cc1cc(C)c(/C=C2\C(=O)Nc3ccccc32)[nH]1,7.76 µM (active),–

Structure (SMILES),Potency,"activity change, negative = inhibition"
Clc1sc(Cl)c(Cl)c1Cl,–,6.65% (inactive)
CC(C)=CCC1=C(O)c2ccccc2C(=O)C1=O,28.1 µM (active),–
OC[C@@H](O)[C@@H](O)CO,–,16.1% (inactive)
CCCCCC/C=C\CCCCCCCC(=O)O,50.2 µM (active),–
O=[N+]([O-])c1cccc(C(F)(F)F)c1,–,10.1% (inactive)
COc1cc(/C=C/c2ccccc2)oc(=O)c1,10.4 µM (active),–
O=[N+]([O-])c1ccc(O)cc1C(F)(F)F,–,266% (inactive)
O=c1oc2cc(O)ccc2c2oc3cc(O)ccc3c12,76.4 µM (active),–
CC[C@H](C)COC(=O)/C=C/c1ccc(N=Cc2ccc(OC)cc2)cc1,0.893 µM (active),–
C[C@@H](O)[C@H](N)C(=O)O,–,6.88% [at 23.6 µM] (inactive)
C/C=C/C=C/COC(=O)C(C)C,79.6 µM (active),–
S=c1nccc[nH]1,31.8 µM (active),–
CC(=O)OCC=C(C)C,–,6.75% [at 52.9 µM] (inactive)
Cc1ccc(O)c(N)c1,35.6 µM (active),–
OCC(F)(F)F,74.8 µM (active),–
C=Cc1cccc(C)c1,–,-7.23% (inactive)
Nc1nc(-c2ccccc2)cs1,5.01 µM (active),–
O=C(c1ccc(O)c(O)c1)c1ccc(O)cc1O,17.8 µM (active),–
CN(C)Cc1ccccc1O,–,13.4% (inactive)

# Target: Cytochrome P450 2C9 (Homo sapiens) (UniProt P11712)
# Sequence (P11712 whole entry, looked up): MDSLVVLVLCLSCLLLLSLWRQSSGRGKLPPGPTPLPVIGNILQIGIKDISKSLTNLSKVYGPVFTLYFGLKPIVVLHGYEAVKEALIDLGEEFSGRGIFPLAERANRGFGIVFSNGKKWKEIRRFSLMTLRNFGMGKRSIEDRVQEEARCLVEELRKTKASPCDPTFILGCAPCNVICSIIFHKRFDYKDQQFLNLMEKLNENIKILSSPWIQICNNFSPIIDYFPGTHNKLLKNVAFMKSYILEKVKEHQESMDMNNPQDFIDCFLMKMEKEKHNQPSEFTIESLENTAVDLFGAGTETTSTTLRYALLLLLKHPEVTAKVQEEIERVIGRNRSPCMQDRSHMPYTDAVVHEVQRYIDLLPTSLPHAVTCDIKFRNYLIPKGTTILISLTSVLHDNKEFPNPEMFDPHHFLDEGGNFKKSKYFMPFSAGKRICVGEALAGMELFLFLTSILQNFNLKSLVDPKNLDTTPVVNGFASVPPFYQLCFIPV
# Assay: Cytochrome P450 Family 2 Subfamily C Member 9 (CYP2C9) small molecule antagonists: luciferase reporter qHTS assay (AID 1671198); further: nearly all actives have a fitted effect of over 50% in size
# Conditions: P450-Glo CYP2C9 enzyme assay, luciferin luminescence; series mostly up to 115 µM; activity change, negative = inhibition: at the top concentration
# Summary of the method: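 P450-Glo proluciferin substrate with CYP2C9 enzyme; 10 min RT preincubation, then NADPH regeneration 1 h at 37C; luciferin detection reagent 20 min RT, luminescence in relative luminescence units.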
Structure (SMILES),Potency,"activity change, negative = inhibition"
C#C[C@]1(O)CC[C@H]2[C@@H]3[C@H](C)CC4=C(CCC(=O)C4)[C@H]3CC[C@@]21C,13.8 µM (active),–
C=C(C)c1cccc(C(=C)C)c1,–,-8.08% (inactive)
CCCCCCCCCCCCCC[N+](C)(C)Cc1ccccc1,80.9 µM (active),–
Cc1c2ccccc2c(C)c2c1ccc1ccccc12,22.2 µM (active) and 25.2 µM (active),–
C#C[C@]1(OC(C)=O)CC[C@H]2[C@@H]3CCC4=C[C@@H](OC(C)=O)CC[C@@H]4[C@H]3CC[C@@]21C,12.3 µM (active),–
COC(=O)c1ccccc1C,–,-19.6% (inactive)
CCc1cccc(CC)c1NC(=O)CN(CC(=O)O)CC(=O)O,–,-1.36% [at 53 µM] (inactive)
Cc1cc(-c2ccc(N=Nc3cc(S(=O)(=O)O)c4ccccc4c3N)c(C)c2)ccc1N=Nc1cc(S(=O)(=O)O)c2ccccc2c1N,–,2.49% (inactive)
Cc1cccc(C(=O)O)c1O,–,-14.6% [at 53 µM] (inactive)
COc1cc(S(=O)(=O)O)c(C)cc1N=Nc1c(O)ccc2cc(S(=O)(=O)O)ccc12,39.9 µM (active),–
OC/C=C/CO,–,-9.37% (inactive)
c1ccc(SSc2ccccc2)cc1,31.9 µM (active),–
c1cnccn1,–,-0.184% (inactive)
O=C(O)CCN(C1(C(=O)NO)CCCC1)S(=O)(=O)c1ccc(Oc2ccc(F)cc2)cc1,–,-18.5% (inactive)
O=C1CCCCCCCCCCCCCCCO1,–,-9.46% (inactive)
C[C@H]1NCc2cc(-c3ccc4c(=O)c(C(=O)O)cn(C5CC5)c4c3OC(F)F)ccc21,–,0.717% [at 23.6 µM] (inactive)
COC(=O)C1=C(C)NC(C)=C(C(=O)OCCN2CCN(C(c3ccccc3)c3ccccc3)CC2)C1c1cccc([N+](=O)[O-])c1 (stereo unspecified),0.692 µM (active),–
COc1cc2nc(N3CCN(C(=O)c4ccco4)CC3)nc(N)c2cc1OC,–,1.12% [at 23.6 µM] (inactive)
Cc1cc(C)c(/C=C2\C(=O)Nc3ccccc32)[nH]1,11 µM (active),–

Structure (SMILES),Potency,"activity change, negative = inhibition"
Clc1sc(Cl)c(Cl)c1Cl,–,-11% (inactive)
CC(C)=CCC1=C(O)c2ccccc2C(=O)C1=O,31.6 µM (active),–
OC[C@@H](O)[C@@H](O)CO,–,7.41% (inactive)
CCCCCC/C=C\CCCCCCCC(=O)O,71 µM (active),–
O=[N+]([O-])c1cccc(C(F)(F)F)c1,–,2.83% (inactive)
COc1cc(/C=C/c2ccccc2)oc(=O)c1,32.8 µM (active),–
O=[N+]([O-])c1ccc(O)cc1C(F)(F)F,22.4 µM (active),–
O=c1oc2cc(O)ccc2c2oc3cc(O)ccc3c12,68.1 µM (active),–
CC[C@H](C)COC(=O)/C=C/c1ccc(N=Cc2ccc(OC)cc2)cc1,5.63 µM (active),–
C[C@@H](O)[C@H](N)C(=O)O,–,17.9% [at 23.6 µM] (inactive)
C/C=C/C=C/COC(=O)C(C)C,63.3 µM (active),–
S=c1nccc[nH]1,20 µM (active),–
CC(=O)OCC=C(C)C,–,-7.43% [at 53 µM] (inactive)
Cc1ccc(O)c(N)c1,15.9 µM (active),–
OCC(F)(F)F,–,-11.7% (inactive)
C=Cc1cccc(C)c1,inactive,–
Nc1nc(-c2ccccc2)cs1,11.2 µM (active),–
O=C(c1ccc(O)c(O)c1)c1ccc(O)cc1O,–,-18.7% (inactive)
CN(C)Cc1ccccc1O,–,-5.89% (inactive)
